PubChem BioAssay (NCI)
About 79,000 compounds went through this panel and 15% of them were active in at least one assay; those are over-represented in the sample as a whole. Cut-off read from the data, not from the text of the source: active = growth inhibition above about 70%; inactive = the rest.

How the values were obtained:
[1] = NCI Yeast Anticancer Drug Screen. Data for the rad50 strain (AID 155);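 note: 0% = growth of vehicle-only cultures of the same strain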; conditions: S. cerevisiae rad50 strain growth inhibition, hits give high values; at 50.0 µM unless noted
How it was run: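 Compounds were tested on a yeast strain with an engineered DNA damage repair alteration; the reported value is growth inhibition normalised to vehicle treatment.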

[2] = NCI Yeast Anticancer Drug Screen. Data for the mec2-1 strain (AID 157); conditions: S. cerevisiae mec2-1 strain, hits give high values; at 50.0 µM unless noted
How it was run: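 Yeast mec2-1 mutant treated with compound. Readout: growth inhibition vs vehicle controls.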

[3] = NCI Yeast Anticancer Drug Screen. Data for the sgs1 mgt1 strain (AID 161);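 note: 0% = growth of cultures given vehicle only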; conditions: S. cerevisiae sgs1 mgt1 strain, hits give high values; at 50.0 µM unless noted
How it was run: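 Read-out: growth inhibition vs vehicle controls. Cells: mutant yeast strain deficient in DNA damage repair.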

[4] = NCI Yeast Anticancer Drug Screen. Data for the cln2 rad14 strain (AID 165);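 note: 0% = growth equal to vehicle treated cultures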; conditions: S. cerevisiae cln2 rad14 strain, hits give high values; at 50.0 µM unless noted
How it was run: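 cln2 rad14 yeast strain; compound exposure; growth inhibition read vs vehicle controls.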

[5] = NCI Yeast Anticancer Drug Screen. Data for the bub3 strain (AID 167); conditions: S. cerevisiae bub3 mutant strain, hits give high values; at 50.0 µM unless noted
How it was run: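 Growth of a checkpoint-deficient yeast mutant is measured after compound exposure. Values represent inhibition relative to vehicle.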

[6] = NCI Yeast Anticancer Drug Screen. Data for the mlh1 rad18 strain (AID 175); conditions: S. cerevisiae mlh1 rad18 strain growth inhibition, hits give high values; at 50.0 µM unless noted
How it was run: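 Yeast w/ defined DNA-repair lesions; compound exposure; growth vs vehicle controls → % inhibition.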

Measured: growth inhibition

Cc1ccc(C(CCC#N)OC(C)C)cc1 (stereo not given)
inactive: [1] 0.95% | [2] 19.8% | [3] 25.1% | [4] 11.9% | [5] 3.15% | [6] 21.1%

CCOC(=O)C(N)CSC(=O)NC (stereo not given)
inactive: [1] 24.9% | [2] -3.4% | [3] 16% | [4] 3.2% | [5] 20.9% | [6] -49.5%

CCOC(=O)Nc1ccccc1OCC
inactive: [1] -10.6% | [2] 2% | [3] -4.3% | [4] -90% | [5] 6.2% | [6] -3.45%

Clc1ccccc1Nc1nc(Nc2ccccc2Cl)nc(Nc2ccccc2Cl)n1
inactive: [1] 21.1% | [2] 19.4% | [3] 21.6% | [4] 37.9% | [5] 7.3% | [6] 5.95%

CC(C)OC(=O)CCC(N)C(=O)O (stereo not given)
inactive: [1] 2.95% | [2] 0.6% | [3] 1.85% | [4] -4.8% | [5] 2.55% | [6] 0.1%

COc1cccc(NC(=O)NCCCl)c1OC
inactive: [1] -1.2% | [2] 11.8% | [3] 11.6% | [4] 41% | [5] -3.8% | [6] 22.4%

Cc1c(C)c(C(=O)Cc2ccccc2)c(C)c(C(=O)Cc2ccccc2)c1C
inactive: [1] 19.6% | [2] -1.8% | [3] -15.3% | [4] 12.3% | [5] 5.55% | [6] 0.65%

COc1ccc(C2(O)OCC(COc3cc(C)c(Cl)c(C)c3)O2)cc1OC (stereo not given)
inactive: [1] -10% | [2] 1.35% | [3] 8.85% | [4] 18.5% | [5] -6.05% | [6] 3.45%

CCCCCCC(O)C[N+](=O)[O-] (stereo not given)
inactive: [1] 0.3% | [2] -28.9% | [3] -11.8% | [4] -5% | [5] -2.75% | [6] -3.9%

CC(C)(C1CCC([Si](C2CCCCC2)(C2CCCCC2)C2CCCCC2)CC1)[Si](C1CCCCC1)(C1CCCCC1)C1CCCCC1 (stereo not given)
inactive: [1] 8% | [2] -0.15% | [3] -14.4% | [4] -7.2% | [5] 3.3% | [6] -1.95%

C(/C=C/c1ccccc1)=Nc1ccc(SSc2ccc(N=C/C=C/c3ccccc3)cc2)cc1
inactive: [1] 38.2% | [2] 6.25% | [3] 4.65% | [4] -13% | [5] -3.05% | [6] 27.9%

O=C(O)c1c(-c2nccc3ccccc23)[nH]c(-c2ccccc2)c1S(=O)(=O)O
inactive: [1] -23.1% | [2] 5.7% | [3] -18.9% | [4] -35.3% | [5] -24.4% | [6] 21.6%

O=C(NCCO)c1c(O)c2ccccc2[nH]c1=O
inactive: [1] 2.8% | [2] 0.2% | [3] -6.05% | [4] 12.9% | [5] 6.55% | [6] 2.9%

CCC(Cl)COP(=O)(OCC(Cl)CC)O/C(C)=C(\C)OP(=O)(OCC(Cl)CC)OCC(Cl)CC (stereo not given)
inactive: [1] 13.8% | [2] 13.3% | [3] 27.4% | [4] 9.7% | [5] 0.4% | [6] -1.7%

NC(=S)/N=C(/c1nc2ccc(Cl)cc2[nH]c1=O)C(O)c1ccccc1Cl (stereo not given)
inactive: [1] -2.85% | [2] -21.8% | [3] -20.2% | [4] 4.35% | [5] 22.5% | [6] 5.75%

CC(C)C(C=O)C(O)(C(F)(F)F)C(F)(F)F (stereo not given)
inactive: [1] 2.3% | [2] -2.8% | [3] -30.6% | [4] 13.3% | [5] 22.3% | [6] 0.5%

COCCOC(=O)COc1ccccc1
inactive: [1] 22.1% | [2] 23% | [3] 16.2% | [4] 3.5% | [5] -8% | [6] -1.15%

CCOC(=O)Cc1nc2ccccc2[nH]1
inactive: [1] 4.4% | [2] -7.85% | [3] -13.2% | [4] -103% | [5] -12.2% | [6] -3.2%

C#CC(C)(O)CCC(C)C (stereo not given)
inactive: [1] -10% | [2] -16.1% | [3] -3.3% | [4] 14.5% | [5] 10.8% | [6] -16.9%

COC1C(OC(=O)c2ccc(C)[nH]2)C(O)C(Oc2ccc3c(O)c(NC(=O)c4c[nH]c(C(=O)Nc5c(O)c6ccc(OC7OC(C)(C)C(OC)C(OC(=O)c8ccc(C)[nH]8)C7O)c(C)c6oc5=O)c4C)c(=O)oc3c2C)OC1(C)C (stereo not given)
inactive: [1] 17% | [2] 8.45% | [3] 15.2% | [4] 24.7% | [5] 11.4% | [6] 26.6%
